Data from PubChem BioAssay AID1159580 (chemical genetic matrix, 2015).
Where “and” joins values, the source holds several entries; their conditions need not be identical. Equal values may be shown once. Out of some 5,500 compounds screened, about 2,000 (36%) were called active. Roughly 18% stayed inconclusive and do not appear here. No stated cut-off is given here; in the data, active means normalized growth mostly below about 0.91 (no sharp cut-off); inconclusive means no clear call, values can overlap the other calls; inactive means mostly above about 0.92. Some of the results follow.

Assay: chemical genetic growth profiling, strain panel (AID 1159580);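 further: tested at 20 µM; growth read once vehicle control cultures reached saturation at 30 °C; 1 = growth at the plate median or of vehicle wells; lower values mean less growth of the strain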
Conditions: S. cerevisiae deletion strains, growth OD

Measured: normalized growth

C=C1CCC2C(CC2(C)C)C(=O)CCC1O (stereo unspecified)
inactive: locus YAL013W, strain DEP1, active compounds read low 0.984 | locus YAL021C, strain ccr4, active compounds read low 0.94 | locus YAL026C, strain drs2, active compounds read low 0.996 | locus YAL030W, strain snc1, active compounds read low 1 | locus YBL061C, strain skt5, active compounds read low 0.999 | locus YBR009C, strain hhf1, active compounds read low 0.987 | locus YBR021W, strain FUR4, active compounds read low 1.02 | locus YBR023C, strain chs3, active compounds read low 0.986 | locus YBR171W, strain sec66, active compounds read low 1 | locus YBR229C, strain ROT2, active compounds read low 1.01 | locus YBR231C, strain swc5, active compounds read low 1.01 | locus YBR279W, strain paf1, active compounds read low 0.995 | locus YCL011C, strain gbp2, active compounds read low 0.984 | locus YCL016C, strain dcc1, active compounds read low 0.983 | locus YCL029C, strain bik1, active compounds read low 1 | locus YCL061C, strain MRC1, active compounds read low 0.993 | locus YCL069W, strain vba3, active compounds read low 0.999 | locus YCR088W, strain abp1, active compounds read low 0.993 | locus YDL005C, strain med2, active compounds read low 0.991 | locus YDL035C, strain GPR1, active compounds read low 1 | locus YDL040C, strain nat1, active compounds read low 1 | locus YDL074C, strain BRE1, active compounds read low 1 | locus YDL101C, strain DUN1, active compounds read low 1.03 | locus YDL134C, strain PPH21, active compounds read low 1.04 | locus YDL185W, strain tfp1, active compounds read low 1.03 | locus YDL192W, strain arf1, active compounds read low 0.992 | locus YDR001C, strain nth1, active compounds read low 0.976 | locus YDR069C, strain doa4, active compounds read low 0.981 | locus YDR101C, strain arx1, active compounds read low 0.995 | locus YDR137W, strain rgp1, active compounds read low 0.985 | locus YDR159W, strain sac3, active compounds read low 1.06 | locus YDR162C, strain NBP2, active compounds read low 1.01 | locus YDR195W, strain ref2 0.968 | locus YDR297W, strain sur2, active compounds read low 1.01 | locus YDR318W, strain mcm21, active compounds read low 1 | locus YDR334W, strain swr1, active compounds read low 0.988 | locus YDR335W, strain msn5, active compounds read low 0.985 | locus YDR388W, active compounds read low 1.02 | locus YDR392W, strain spt3, active compounds read low 0.911 | locus YDR502C, strain sam2, active compounds read low 1.04 | locus YEL003W, strain gim4, active compounds read low 1 | locus YEL037C, strain rad23, active compounds read low 0.993 | locus YEL061C, strain CIN8 (second series), active compounds read low 0.993 | locus YEL061C, strain CIN8, active compounds read low 1.02 | locus YER015W, strain faa2, active compounds read low 0.981 | locus YER016W, strain bim1, active compounds read low 1 | locus YER110C, active compounds read low 1.02 | locus YER111C, strain swi4, active compounds read low 0.997 | locus YER155C, strain BEM2 (second series), active compounds read low 1.03 | locus YER155C, strain BEM2, active compounds read low 1 | locus YER167W, strain BCK2, active compounds read low 1 | locus YFR010W, strain ubp6, active compounds read low 0.996 | locus YGL078C, strain dbp3, active compounds read low 1.04 | locus YGL086W, strain mad1, active compounds read low 1.02 | locus YGL167C, strain pmr1, active compounds read low 0.975 | locus YGL173C, strain kem1, active compounds read low 1 | locus YGL227W, strain vid30, active compounds read low 0.985 | locus YGL240W, strain doc1, active compounds read low 1 | locus YGL248W, strain PDE1, active compounds read low 1.05 | locus YGL253W, strain hxk2, active compounds read low 1.02 | locus YGR078C, strain PAC10, active compounds read low 1.02 | locus YGR135W, strain pre9, active compounds read low 1.08 | locus YGR229C, strain SMI1, active compounds read low 0.945 | locus YGR252W, strain gcn5, active compounds read low 1.08 | locus YHR013C, strain ard1, active compounds read low 0.978 | locus YHR027C, strain rpn1, active compounds read low 1 | locus YHR030C, strain SLT2, active compounds read low 1.02 | locus YHR079C, strain IRE1 (second series), active compounds read low 1.01 | locus YHR079C, strain IRE1, active compounds read low 1.03 | locus YHR094C, strain hxt1, active compounds read low 1.01 | locus YHR129C, strain ARP1, active compounds read low 1.01 | locus YHR142W, strain chs7, active compounds read low 0.979 | locus YHR200W, strain rpn10, active compounds read low 1.03 | locus YIL066C, strain RNR3, active compounds read low 1.02 | locus YIL073C, strain SPO22, active compounds read low 1.09 | locus YIL125W, strain kgd1, active compounds read low 1.01 | locus YIR030C, strain dcg1, active compounds read low 1.01 | locus YJL092W, strain hpr5, active compounds read low 0.988 | locus YJL095W, strain BCK1 (second series), active compounds read low 0.987 | locus YJL095W, strain BCK1, active compounds read low 1.08 and 1.04 | locus YJL115W, strain asf1, active compounds read low 0.961 | locus YJL129C, strain trk1, active compounds read low 0.984 | locus YJL134W, strain LCB3, active compounds read low 1.01 | locus YJL154C, strain vps35, active compounds read low 0.99 | locus YJL164C, strain tpk1, active compounds read low 0.963 | locus YJL166W, strain qcr8, active compounds read low 0.993
